Assay results from PubChem BioAssay.
The source made the active and inactive calls.

Key:
[1] = optical density shifts of acrAB sulA E. coli – strain DRC41, OD650, 48 h, E. coli filamentation inducer project, primary screen (AID 1152); conditions: higher = more signal, called active from +8 up or from −8 down;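 note: E. coli MC1000 strain DRC41 lacking acrAB efflux pump and sulA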
[2] = probe aLefty1 binding on compound microarray – biochemical, small-molecule microarray, 635/667 nm fluorescence, primary screen (AID 1153); conditions: higher = more signal;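 note: score merges spot fluorescence with signal-to-noise ratio from the scanned slide images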
[3] = plasmodial surface anion channel blockers, osmotic lysis – cell-based, P. falciparum Indochina, OD700, 1 h, primary screen (AID 1154); conditions: P. falciparum Indochina infected RBC osmotic lysis, higher = more signal, called active from +8 up or from −8 down
[4] = plasmodial surface anion channel blockers, osmotic lysis – cell-based, P. falciparum Indochina, OD700, 2 h, primary screen (AID 1155);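 note: lysis reports solute entry through the parasite surface anion channel PSAC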; conditions: P. falciparum Indochina infected erythrocytes, higher = more signal, called active from +8 up or from −8 down
[5] = changes in parasitized red cell lysis, either direction – P. falciparum Indochina, OD700, 3 h, PSAC antagonist project, primary screen (AID 1156); conditions: P. falciparum-infected erythrocytes, osmotic lysis, higher = more signal, called active from +8 up or from −8 down
[6] = plasmodial surface anion channel blockers, osmotic lysis – cell-based, P. falciparum Indochina, OD700, 18 h, primary screen (AID 1157); conditions: P. falciparum Indochina infected erythrocytes, osmotic lysis OD700, 18 h; higher = more signal, called active from +8 up or from −8 down
[7] = S6 kinase pathway phospho-S6 level changes – cell-based, A549, cytoblot, luminescence, serum-stimulated, primary screen (AID 1158); conditions: 5 h, higher = more signal;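 note: serum-stimulated A549 lung adenocarcinoma cells; signal is phosphorylated S6 detected by cytoblot immunostaining with HRP secondary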
[8] = target: NADPH oxidase 2 (Homo sapiens) (UniProt P04839); assay: compounds shifting NOX2 Amplex Red fluorescence – cell-based, HEK293-NOX2, PMA-stimulated, NOX inhibitor project, primary screen (AID 1159); conditions: 45 min, higher = more signal, called active from +8 up or from −8 down; note: test concentration not given here
NADPH oxidase 2 (Homo sapiens), sequence (P04839 whole entry, looked up): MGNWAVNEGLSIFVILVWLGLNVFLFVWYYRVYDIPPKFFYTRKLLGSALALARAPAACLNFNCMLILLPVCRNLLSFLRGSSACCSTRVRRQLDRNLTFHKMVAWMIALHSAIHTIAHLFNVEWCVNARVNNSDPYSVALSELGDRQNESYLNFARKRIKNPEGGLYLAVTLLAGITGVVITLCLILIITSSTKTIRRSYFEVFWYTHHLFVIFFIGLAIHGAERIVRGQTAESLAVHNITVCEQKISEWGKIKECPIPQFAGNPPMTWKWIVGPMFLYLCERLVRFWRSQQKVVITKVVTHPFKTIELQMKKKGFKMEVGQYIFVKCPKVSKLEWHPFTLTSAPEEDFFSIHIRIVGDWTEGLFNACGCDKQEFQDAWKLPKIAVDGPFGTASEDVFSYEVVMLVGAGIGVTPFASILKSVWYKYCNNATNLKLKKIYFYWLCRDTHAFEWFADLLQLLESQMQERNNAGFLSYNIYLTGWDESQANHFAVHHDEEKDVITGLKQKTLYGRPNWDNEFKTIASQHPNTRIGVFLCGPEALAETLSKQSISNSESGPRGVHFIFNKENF

[9] = target: NADPH oxidase 4 (Homo sapiens) (UniProt Q9NPH5); assay: compounds shifting NOX4 Amplex Red fluorescence – cell-based, HEK293-NOX4, tetracycline-induced, NOX inhibitor project, primary screen (AID 1160); conditions: HEK293-NOX4, Amplex Red H2O2 fluorescence, 45 min; higher = more signal, called active from +8 up or from −8 down
NADPH oxidase 4 (Homo sapiens), sequence (Q9NPH5 whole entry, looked up): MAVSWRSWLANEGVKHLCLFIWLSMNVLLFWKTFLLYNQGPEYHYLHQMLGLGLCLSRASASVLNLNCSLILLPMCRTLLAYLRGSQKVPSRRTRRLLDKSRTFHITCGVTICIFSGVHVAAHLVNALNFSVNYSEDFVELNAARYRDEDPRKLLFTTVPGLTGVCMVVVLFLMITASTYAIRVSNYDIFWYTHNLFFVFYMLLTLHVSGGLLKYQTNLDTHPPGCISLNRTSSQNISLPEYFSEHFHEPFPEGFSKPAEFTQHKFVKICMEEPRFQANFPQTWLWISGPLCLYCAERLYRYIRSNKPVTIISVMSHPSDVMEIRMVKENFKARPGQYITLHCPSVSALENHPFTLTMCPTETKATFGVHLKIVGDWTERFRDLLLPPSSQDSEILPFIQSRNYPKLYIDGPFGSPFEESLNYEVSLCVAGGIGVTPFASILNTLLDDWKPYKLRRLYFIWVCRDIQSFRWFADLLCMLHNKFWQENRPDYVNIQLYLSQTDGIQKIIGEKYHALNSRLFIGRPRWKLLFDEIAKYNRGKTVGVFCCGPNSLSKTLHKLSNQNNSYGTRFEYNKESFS

[10] = target: NADPH oxidase 5 (Homo sapiens) (UniProt Q96PH1); assay: compounds shifting NOX5 Amplex Red fluorescence – cell-based, HEK293-NOX5, NOX inhibitor project, primary screen (AID 1161); conditions: HEK293-NOX5, ionomycin, 45 min, higher = more signal
NADPH oxidase 5 (Homo sapiens), sequence (Q96PH1 whole entry, looked up): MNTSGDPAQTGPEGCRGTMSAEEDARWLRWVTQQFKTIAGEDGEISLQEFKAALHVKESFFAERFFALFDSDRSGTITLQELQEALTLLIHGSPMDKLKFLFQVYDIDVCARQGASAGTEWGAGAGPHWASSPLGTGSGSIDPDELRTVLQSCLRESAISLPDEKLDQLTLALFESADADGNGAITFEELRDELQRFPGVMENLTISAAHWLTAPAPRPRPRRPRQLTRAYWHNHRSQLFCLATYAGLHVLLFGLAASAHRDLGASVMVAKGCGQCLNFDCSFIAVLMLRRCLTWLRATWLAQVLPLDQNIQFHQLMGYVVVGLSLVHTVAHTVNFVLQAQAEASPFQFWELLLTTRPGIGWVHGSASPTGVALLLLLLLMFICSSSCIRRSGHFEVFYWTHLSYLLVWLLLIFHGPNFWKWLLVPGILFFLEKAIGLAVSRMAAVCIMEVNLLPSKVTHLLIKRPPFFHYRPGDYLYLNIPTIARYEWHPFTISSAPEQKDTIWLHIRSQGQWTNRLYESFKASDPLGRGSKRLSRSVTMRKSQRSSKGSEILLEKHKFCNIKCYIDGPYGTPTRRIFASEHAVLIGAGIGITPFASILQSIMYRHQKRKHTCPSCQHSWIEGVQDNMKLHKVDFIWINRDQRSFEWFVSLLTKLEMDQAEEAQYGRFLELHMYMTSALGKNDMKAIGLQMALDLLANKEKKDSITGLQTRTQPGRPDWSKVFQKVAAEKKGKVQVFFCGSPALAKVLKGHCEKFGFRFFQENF

[11] = compound effects on lung adenocarcinoma cell viability – A549, calcein-AM fluorescence, 48 h, basal, profiling panel (AID 1162); conditions: higher = more signal; note: test concentration not given here
[12] = compound effects on differentiated 3T3-L1 adipocyte viability – cell-based, 3T3-L1 adipocytes, calcein-AM fluorescence, 48 h, basal, profiling panel (AID 1163); conditions: 3T3-L1 adipocytes viability, higher = more signal; note: test concentration not given here
[13] = compound effects on hepatocellular carcinoma cell viability – HepG2, calcein-AM fluorescence, 48 h, basal, profiling panel (AID 1164); conditions: higher = more signal; note: test concentration not given here
[14] = compound effects on multiple myeloma cell viability – MM1S, calcein-AM fluorescence, 48 h, basal, profiling panel (AID 1165); conditions: higher = more signal; note: test concentration not given here
[15] = calcein-AM signal in unstimulated myeloma cells – cell-based, calcein-AM fluorescence, 48 h, PK04 Diversity Set, profiling panel (AID 1166); conditions: RPMI8226 myeloma viability, higher = more signal;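 note: cells grown under basal conditions without added stimulus; test concentration not given here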
[16] = JC-1 mitochondrial signal, unstimulated HepG2 cells – cell-based, JC-1 fluorescence, 24 h, 100 nL compound, profiling panel (AID 1167); conditions: HepG2 mitochondrial potential, higher = more signal; note: test concentration not given here
[17] = JC-1 mitochondrial signal, unstimulated adipocytes – cell-based, JC-1 fluorescence, 3T3-L1 adipocytes, 24 h, 100 nL compound, profiling panel (AID 1168); conditions: JC-1 mitochondrial fluorescence, higher = more signal, called active from +8 up or from −8 down; note: test concentration not given here
[18] = JC-1 mitochondrial signal, unstimulated myeloma cells – cell-based, JC-1 fluorescence, RPMI8226, 24 h, 100 nL compound, profiling panel (AID 1169); conditions: JC-1 mitochondrial potential fluorescence, higher = more signal; note: test concentration not given here
[19] = JC-1 mitochondrial signal, unstimulated MM1S myeloma – cell-based, JC-1 fluorescence, 24 h, 100 nL compound, profiling panel (AID 1170); conditions: MM1S mitochondrial potential, higher = more signal; note: test concentration not given here
[20] = resazurin metabolic signal in A549 cells – cell-based, resazurin fluorescence, 24 h, PK04 Diversity Set, profiling panel (AID 1171); conditions: A549 viability, higher = more signal, called active from +8 up or from −8 down; note: test concentration not given here

Row | Structure (SMILES) | z-score [1] | composite z-score [2] | z-score [3] | z-score [4] | z-score [5] | z-score [6] | z-score [7] | z-score [8] | z-score [9] | z-score [10] | z-score [11] | z-score [12] | z-score [13] | z-score [14] | z-score [15] | z-score [16] | z-score [17] | z-score [18] | z-score [19] | z-score [20]
1 | C[C@@H](c1ccccc1)N1C(=O)[C@H]2[C@H]3[C@H](O)[C@H](O)CC(=NNC(=O)OCc4ccccc4)[C@H]3CC[C@H]2C1=O | 0.645 (inactive) | 0.107 | 3.27 (inactive) | 1.03 (inactive) | 0.0197 (inactive) | 0.0072 (inactive) | 0.296 | 0.982 (inactive) | 1.08 (inactive) | 0.412 | -0.34 | -0.903 | -0.208 | -0.0615 | 0.127 | -1.05 | -0.0829 (inactive) | 0.502 | 0.00989 | -0.0339 (inactive)
2 | CC(CCC(=O)OC[C@H]1O[C@H](C#Cc2ccccc2)C=C[C@@H]1Oc1ccc(C)cc1)=NOC[C@@H](O)COCc1ccco1 | 0.654 (inactive) | -0.839 | 17.7 (active) | 1.77 (inactive) | 0.811 (inactive) | 1.18 (inactive) | 0.63 | -0.0388 (inactive) | 0.811 (inactive) | -0.37 | 0.303 | -0.135 | -0.45 | -2.4 | -2.27 | -1.54 | 0.324 (inactive) | -0.31 | -1.31 | -0.0838 (inactive)
3 | CCCC[C@@H]1C[C@H]1[C@@H](NS(=O)(=O)c1cccc2cccnc12)c1ccc(-c2ccccc2)cc1 | -1.29 (inactive) | 0.0217 | 1.58 (inactive) | 0.985 (inactive) | 0.336 (inactive) | 0.764 (inactive) | -0.464 | 0.0564 (inactive) | -1.29 (inactive) | 1.21 | -1.11 | -1.08 | -0.0369 | 0.252 | 0.0748 | -1.13 | -0.43 (inactive) | -0.214 | -1.49 | 0.239 (inactive)
4 | COC(=O)[C@H](C)NC(=O)CCC1CC(OC(=O)NCCc2ccc(F)cc2)CC2(CCCC(COC(=O)NCCc3ccc(Cl)cc3)O2)O1 (stereo not given in full) | 0.954 (inactive) | -0.0464 | 1.83 (inactive) | 0.316 (inactive) | -0.0413 (inactive) | 0.2 (inactive) | 0.0808 | 0.431 (inactive) | 0.778 (inactive) | 0.612 | 0.98 | -0.154 | 0.649 | -1.14 | -0.227 | 0.341 | 0.313 (inactive) | 0.437 | -0.324 | 0.544 (inactive)
5 | CN(C)CCCNC(=O)[C@@H]1c2ccccc2C(=O)N(Cc2ccccc2)[C@H]1c1ccc(CO)cc1 | 0.346 (inactive) | -0.163 | 2.98 (inactive) | 0.604 (inactive) | 2.64 (inactive) | 0.33 (inactive) | -0.25 | -1.11 (inactive) | 1.02 (inactive) | -0.911 | 2.34 | 0.917 | 1.31 | -0.0214 | 0.932 | 1.89 | 0.418 (inactive) | 0.0996 | 0.108 | 0.534 (inactive)
6 | COc1ccc(O[C@H]2C=C[C@@H](c3ccccc3)O[C@@H]2COC(=O)CCC(C)=NOC[C@@H](C)[C@H](OCc2ccccc2)C(C)C)cc1 | -0.72 (inactive) | -0.278 | 0.857 (inactive) | 0.55 (inactive) | 0.607 (inactive) | 0.294 (inactive) | -0.656 | 0.796 (inactive) | 0.478 (inactive) | 0.329 | -0.0801 | 0.13 | -0.442 | -0.0358 | -1.02 | 0.577 | -1.61 (inactive) | 0.815 | -0.146 | 1 (inactive)
7 | COC(=O)[C@H](C)NC(=O)CCC1CC(OC(=O)NCc2cccc3ccccc23)CC2(CCCC(COC(=O)NCC3CCCCC3)O2)O1 (stereo not given in full) | -0.484 (inactive) | -0.325 | 0.994 (inactive) | -0.35 (inactive) | -0.555 (inactive) | 0.125 (inactive) | -0.444 | 0.17 (inactive) | 0.236 (inactive) | 0.469 | -0.332 | -0.687 | 0.385 | -0.875 | 0.913 | 1.38 | -0.477 (inactive) | -0.188 | -0.652 | 0.458 (inactive)
8 | CCOC(=O)NN=C1C[C@@H](O)[C@@H](O)[C@@H]2[C@@H]3C(=O)N(C4CCCCC4)C(=O)[C@@H]3CC[C@H]12 | -1.02 (inactive) | -0.288 | 3.79 (inactive) | 0.323 (inactive) | 0.822 (inactive) | 0.574 (inactive) | -0.0238 | 2.18 (inactive) | -1.17 (inactive) | -1.46 | -0.392 | 1.04 | 0.31 | -0.796 | -1.06 | -0.0619 | -1.05 (inactive) | -0.527 | 0.51 | -1.23 (inactive)
9 | CC(C)=NOCc1ccc(-c2cc(-c3ccccc3)no2)cc1 | 0.433 (inactive) | -0.283 | 0.251 (inactive) | 0.367 (inactive) | -0.201 (inactive) | -0.0729 (inactive) | 0.321 | -2.54 (inactive) | 0.311 (inactive) | -0.0709 | 0.947 | 0.0379 | 0.433 | 0.283 | -1.14 | -0.49 | -0.618 (inactive) | 0.825 | -0.152 | -0.589 (inactive)
